Data: PubChem BioAssay AID504466 (National Center for Advancing Translational Sciences (NCATS), 2011)
The campaign covered roughly 330,000 compounds. About 4,200 (1.3%) were called active. Inconclusive results (about 6%) are left out. The sample as a whole holds a higher share of actives than the screen did. Unmarked numbers belong to inactive results. The call rests on the fitted dose curve; in most records, active means well fitted activation curve with a large enough effect; inconclusive means small, poorly fitted or top-dose-only effect; inactive means no such curve, though single readings can be large or run the other way.

Experiment: qHTS screen for small molecules that induce genotoxicity in human embryonic kidney (HEK293T) cells expressing luciferase-tagged ELG1; further: nearly all actives have a fitted effect of over 60% in size; on activity change, positive = activation: % of control where 0% means no effect
Conditions: HEK293T ELG1-luciferase reporter, luminescence, 16 h; series mostly up to 46 µM; activity change, positive = activation: at the top concentration
Outline: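 Genotoxicity was scored as increased ELG1-luciferase reporter signal, measured by ONE-Glo luminescence (30 min, room temperature). Compound or vehicle exposure of the HEK293T reporter cells lasted 16 hr at 37°C.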
Potency means the concentration at half of the fitted maximal effect.

SMILES	activity change, positive = activation	Potency
CCC1(CC)NC(=O)N(Cc2nc3ccccc3s2)C1=O	0.75%	–
O=C(Nc1ncccc1O)c1ccc(C(=O)c2ccccc2)cc1	–	18.3 µM (active)
CC1O[C@H](OC2C(COC3OC(CO)C(O)[C@H](O)C3O)OC(OC3CC[C@]4(C)C(CC[C@@]5(C)[C@@H]4C=C[C@]46OC[C@@]7(CCC(C)(C)C[C@H]74)C(O)C[C@@]56C)C3(C)C)C(O)C2O)C(O)C(O)C1O (some centres undefined)	2.19%	–
CN(Cc1cccnc1)C(=O)c1cc(COc2ccc3ncccc3c2)on1	-6.34%	–
CC(C)C(=O)Nc1cccc(C(=O)Nc2ccc3c(c2)OCO3)c1	–	6.51 µM (active)
Cc1ccc(N2CCN(/N=C/c3cccs3)CC2)cc1	13%	–
O=C(OCCN1C(=O)c2ccccc2C1=O)Oc1ccccc1	0.764%	–
CC1(C)CN(c2ccc(-c3ccnc4ncnn34)cc2)C1=O	–	12.6 µM (active)
CC(OC(=O)c1ccc([N+](=O)[O-])cc1)C(=O)NCC1CCCCC1 (centres undefined)	-1.47%	–
O=C1/C(=C\Nc2ccccc2)CCN1c1ncccn1	–	11.6 µM (active)
CCN(CC)S(=O)(=O)c1ccc(N2CCCC2)c(NC(=O)c2ccc([N+](=O)[O-])o2)c1	-2.57%	–
Cc1ccc(NC(=O)C2CC2)cc1S(=O)(=O)N1CCOCC1	-0.262%	–
CC(=O)c1ccc2c(c1)OCCOCCOc1ccc(C(C)=O)cc1OCCOCCO2	-0.445%	–
O=C(NCCCN1CCOCC1)c1cn(-c2ccccc2)nc1-c1ccc(F)cc1	1.72%	–
COc1ccccc1-c1sc2ccccc2c1C#CC1(O)CCCCC1	-0.785%	–
CC(=O)Oc1ccc(NC(=O)CCC2CCCCC2)c(C(=O)O)c1	-2.29%	–
COc1cc2c(-c3ccc4c(c3)OCO4)c(-c3ccsc3)oc(=O)c2cc1OC	0.908%	–
CN(CC(=O)Nc1ccc(C(N)=O)cc1)S(=O)(=O)c1ccc2c(c1)OCCO2	-1.78%	–
CN1CCN(c2ccc(NC(=O)c3ccc4c(c3)[nH]c(=O)n4Cc3ccc(F)cc3)cc2)CC1	-2.36%	–
COCCCNC(=O)CC1C[C@H](C(=O)N2CCCCC2)[C@@]2(CCc3ccccc3)c3[nH]c4ccccc4c3CCN2C1=O (some centres undefined)	-2.19%	–
COc1ccc(N=C(C)c2sc3ccccc3c2O)cc1	–	2.31 µM (active)
COC(=O)CSc1nc(C)c2ccc(OC)cc2n1	-1.32%	–
CCOc1cccc(C(=O)Nc2cnn(Cc3ccccc3)c2)c1	4.75%	–
COc1ccc(C(=O)OCC(=O)Nc2cccc(C(C)=O)c2)cc1OC	-2.98%	–
Cc1cc(CN(C)C(=O)c2cc(COc3ccc(C)c(C)c3)on2)n[nH]1	–	2.91 µM (active)

SMILES	activity change, positive = activation	Potency
C=CCC[C@H](Cc1ccc(F)cc1)C(=O)OC[C@@H](Cc1c[nH]c2ccccc12)NC(=O)[C@H](CC=C)CC(=O)N[C@H](CO)Cc1ccccc1	-3.43%	–
COC(=O)c1ccc(NC(=O)c2ccco2)cc1	–	20.6 µM (active)
CC(C)(C)OC(=O)C[C@@H]1C/C=C\C[C@@H](CC(=O)N[C@H](CO)Cc2ccccc2)C(=O)NC[C@@H](c2ccccc2)OC1=O	-1.15%	–
Cc1noc(NS(=O)(=O)c2ccc(N/C=C/C(=O)c3ccccc3)cc2)c1C	19.6%	–
COc1ccc(-c2nnc(SCc3cccnc3)o2)cc1	15.4%	–
O=c1oc2ccccc2cc1-c1cn(-c2ccccc2)c(=S)[nH]1	–	0.0461 µM (active)
CC(=O)c1sc(NC(=O)C2=NN(c3ccccc3)C(=O)CC2)nc1C	-0.325%	–
COc1ccc(-c2nnc3ccc(SCc4ccccc4)nn23)cc1	-0.849%	–
C[C@H](CO)N1C[C@H](C)[C@@H](CN(C)Cc2ccc(-c3ccccc3)cc2)Oc2ccc(NC(=O)Cn3cnnn3)cc2C1=O	-0.487%	–
CCCOc1ccccc1-c1nc(SCCC(=O)O)n[nH]1	1.68%	–
O=C(Cn1c(=S)nc2ccccn21)N1CCc2ccccc2C1	–	20.6 µM (active)
Cc1cc(NC(=O)CSc2ncc(C(F)(F)F)cc2Cl)no1	-0.775%	–
Cc1ccccc1OCC(=O)Nc1nc(C)c(C(=O)N(C)C)s1	-0.0756%	–
COc1ccccc1NC(=O)C1=C(C)NC(=O)NC1c1ccc(C)s1 (centres undefined)	5.02%	–
S=c1[nH]c(-c2cccs2)cn1-c1ccccc1	13%	–
COc1ccc(S(=O)(=O)N2CCOCC2)cc1NC(=O)CSc1nnc(NC2CC2)s1	-2.72%	–
CN1CN(C)c2ccc([N+](=O)[O-])c3cccc1c23	-8.83%	–
C[C@@H]1C(c2ccc(F)cc2)=NN(c2ccc(Br)cc2)[C@H]1C(=O)N1CCOC1=O	2.71%	–
COc1ccc2oc(=O)c(C(=O)NCc3ccccn3)cc2c1	10.3%	–
Cc1ccc(NC(=O)CN(C)C(=O)c2ccc(Cl)c(S(=O)(=O)NCc3ccco3)c2)cc1	-2.11%	–
Cc1c(NC(=O)CN(C)CC(=O)Nc2ccc(F)c(F)c2F)c(=O)n(-c2ccccc2)n1C	0.0923%	–
CC(=NCc1ccco1)c1c(C(F)(F)F)[nH]n(-c2nc3ccccc3s2)c1=O	–	2.59 µM (active)
CN1CCN(c2ccc(NC(=O)c3cc(Cl)c4c(c3)OCCO4)cc2)CC1	9.93%	–
C#CCOCCOCCOCCNc1nc(N2CCN(C(=O)[C@H](CO)n3cc([C@@H](N)C(C)C)nn3)CC2)nc(N2CCN(C(=O)[C@H](CCC(=O)O)n3cc([C@@H](N)[C@H](C)CC)nn3)CC2)n1	3.78%	–
